Laboratory results as given in PubChem BioAssay (Tox21).
Records with an inconclusive call do not appear. Active and inactive are the calls of the source. Unless noted, calls follow the shape of the dose curve; as a rule, active = well fitted curve in the direction sought with a large enough effect in the repeat runs; inconclusive = weak or mixed curves; inactive = no such curve, though single readings can be large; an effect the other way counts as inactive or inconclusive.

Experiments:
[1] = qHTS assay to identify small molecule antagonists of the estrogen related receptor (ERR) signaling pathway from Tox21 library - cell viability counter screen (AID 1224834); conditions: ERR reporter cells viability, CellTiter-Fluor, 17.5 h; series mostly up to 92.4 µM; also: nearly all actives have a fitted effect of over 30% in size
In short: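 ERR reporter cells, 2,000 per well, rested 6 h, then exposed to compound in DMSO for 17.5 hours at 37 C. Viability read as fluorescence after 30 min with CellTiter-Fluor.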

[2] = target: Luciferin 4-monooxygenase (Photinus pyralis) (UniProt P08659); assay: qHTS assay to identify small molecule inhibitors of firefly luciferase (AID 1224835); also: nearly all actives have a fitted effect of over 25% in size; also: potency is read from the fitted curve at half-maximal effect; conditions: purified P. pyralis luciferase, luminescence inhibition; series mostly up to 115 µM
Sequence of Luciferin 4-monooxygenase (Photinus pyralis) (P08659 whole entry, looked up): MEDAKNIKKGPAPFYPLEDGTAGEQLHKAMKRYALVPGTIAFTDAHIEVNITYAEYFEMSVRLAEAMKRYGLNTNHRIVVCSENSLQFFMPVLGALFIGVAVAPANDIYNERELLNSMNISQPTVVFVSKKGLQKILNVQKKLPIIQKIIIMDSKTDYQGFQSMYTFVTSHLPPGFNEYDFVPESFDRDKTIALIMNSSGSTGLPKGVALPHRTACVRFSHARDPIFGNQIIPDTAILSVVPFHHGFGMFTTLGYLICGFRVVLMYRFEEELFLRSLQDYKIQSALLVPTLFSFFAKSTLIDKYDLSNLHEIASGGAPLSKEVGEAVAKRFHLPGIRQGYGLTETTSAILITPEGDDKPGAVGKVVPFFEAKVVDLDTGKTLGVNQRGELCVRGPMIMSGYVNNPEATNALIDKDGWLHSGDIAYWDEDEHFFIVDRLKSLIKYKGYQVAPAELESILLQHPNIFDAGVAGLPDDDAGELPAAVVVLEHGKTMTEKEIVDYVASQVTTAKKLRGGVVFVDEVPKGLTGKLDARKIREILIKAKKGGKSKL
In short: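 Inhibition of purified Photinus luciferase is measured by luminescence. Substrate levels (D-luciferin, ATP) sit at their KM values. Each compound is tested in a concentration series.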

[3] = qHTS assay to identify small molecule agonists of the constitutive androstane receptor (CAR) signaling pathway - cell viability counter screen (AID 1224836); conditions: HepG2-CYP2B6-hCAR viability, CellTiter-Fluor, 23 h, PK11195 added to every well; series mostly up to 92.4 µM; also: nearly all actives have a fitted effect of over 45% in size
In short: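 HepG2-CYP2B6-hCAR, 2500 cells/well, 4 h pre-incubation; cpd 15 conc + PK11195 0.75 uM final; 23 h, 37 C/5% CO2; CellTiter-Fluor, fluorescence.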

[4] = qHTS assay to identify small molecule antagonists of the constitutive androstane receptor (CAR) signaling pathway - cell viability counter screen (AID 1224837); conditions: HepG2-CYP2B6-hCAR viability, CellTiter-Fluor, 23 h, co-treated with 50 nM CITCO; series mostly up to 92.4 µM; also: nearly all actives have a fitted effect of over 45% in size
In short: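 HepG2 cells stably carrying hCAR and CYP2B6-2.2kb reporter, stimulated with 50 nM CITCO and compounds at 15 concentrations for 23 h at 37 C. Viability measured by CellTiter-Fluor fluorescence.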

[5] = target: Nuclear receptor subfamily 1 group I member 3 (Homo sapiens) (UniProt Q14994); assay: qHTS assay to identify small molecule antagonists of the constitutive androstane receptor (CAR) signaling pathway (AID 1224838); conditions: HepG2-CYP2B6-hCAR luciferase, CITCO-stimulated, 24 h; series mostly up to 92.4 µM; also: nearly all actives have a fitted effect of over 40% in size
Sequence of Nuclear receptor subfamily 1 group I member 3 (Homo sapiens) (Q14994 whole entry, looked up): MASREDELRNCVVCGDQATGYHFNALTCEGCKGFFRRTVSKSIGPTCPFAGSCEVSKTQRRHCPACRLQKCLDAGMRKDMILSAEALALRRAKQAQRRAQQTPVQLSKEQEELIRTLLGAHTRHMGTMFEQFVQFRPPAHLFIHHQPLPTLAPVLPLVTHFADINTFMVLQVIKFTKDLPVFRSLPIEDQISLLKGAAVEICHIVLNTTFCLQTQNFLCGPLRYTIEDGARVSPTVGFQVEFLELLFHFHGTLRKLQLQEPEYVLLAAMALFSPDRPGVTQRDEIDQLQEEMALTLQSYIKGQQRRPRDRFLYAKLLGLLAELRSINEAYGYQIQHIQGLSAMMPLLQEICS
In short: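 HepG2 cells stably carrying hCAR and a CYP2B6-2.2kb luciferase reporter, seeded 4 hrs before compound (15 concentrations). Stimulated with 50 nM CITCO for 24 hr at 37 C. ONE-Glo luminescence read after 30 min at room temperature.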

[6] = target: Nuclear receptor subfamily 1 group I member 3 (Homo sapiens) (UniProt Q14994); assay: qHTS assay to identify small molecule agonists of the constitutive androstane receptor (CAR) signaling pathway (AID 1224839); conditions: HepG2 hCAR CYP2B6-luciferase, agonist mode, 24 h; series mostly up to 92.4 µM; also: nearly all actives have a fitted effect of over 15% in size; also: potency is read from the fitted curve at half-maximal effect
In short: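 HepG2-CYP2B6-hCAR cells, 2500/well, 4 h pre-incubation; compounds 15 conc.; PK11195 0.75 uM final; 24 h, 37 C/5% CO2; ONE-Glo luciferase read.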

[7] = qHTS assay to identify small molecule antagonists of the estrogen related receptor signaling pathway with the pleiotropic PPARgamma coactivator (PGC) from Tox21 10K library - cell viability counter screen (AID 1224840; active = well fitted cell-killing curve with a large enough effect in the repeat runs, not every such curve was filed as active; also: nearly all actives have a fitted effect of over 40% in size); conditions: PGC/ERR reporter cells viability, CellTiter-Fluor, 17.5 h; series mostly up to 92.4 µM
In short: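 PGC/ERR cells (2,000/well) plated 6 h, then compound-treated for 17.5 h at 37 C. Viability measured by CellTiter-Fluor fluorescence after 30 min at 37 C, multiplexed with the pathway assay.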

[8] = qHTS assay to identify small molecule antagonists of the estrogen related receptor signaling pathway with the pleiotropic PPARgamma coactivator (PGC) from Tox21 10K library (AID 1224841; call rule not given here; also: actives are mostly falling curves and most rising ones were filed inactive; nearly all actives have a fitted effect of over 50% in size); conditions: PGC/ERR reporter cell line, ONE-Glo luciferase, 18 h; series mostly up to 92.4 µM
In short: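 PGC/ERR cell line, 2,000 cells/well, pre-incubated 6 hours at 37 C, then exposed to compounds for 18 hours at 37 C; luciferase read with One-Glo luminescence after 30 min at room temperature.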

[9] = qHTS assay to identify small molecule agonists of the estrogen related receptor signaling pathway with the pleiotropic PPARgamma coactivator (PGC) from Tox21 10K library (AID 1224842); conditions: PGC/ERR reporter cell line, luciferase ONE-Glo, 18 h; series mostly up to 92.4 µM; also: nearly all actives have a fitted effect of over 15% in size
In short: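 Luminescence from One-Glo (30 min, room temperature) measured after PGC/ERR cells had 18 h at 37 C with pinned compound (23 nL in DMSO). Cells had been seeded at 2,000 per well and pre-incubated 6 h.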

[10] = target: Thyrotropin receptor (Homo sapiens) (UniProt P16473); assay: qHTS assay to identify small molecule agonists of the thyroid stimulating hormone receptor (TSHR) signaling pathway (AID 1224843; calls by dose curve; also: nearly all actives have a fitted effect of over 45% in size); conditions: TSHR-HEK293 cells, cAMP HTRF, agonist mode, 30 min; series mostly up to 92.4 µM
Sequence of Thyrotropin receptor (Homo sapiens) (P16473 whole entry, looked up): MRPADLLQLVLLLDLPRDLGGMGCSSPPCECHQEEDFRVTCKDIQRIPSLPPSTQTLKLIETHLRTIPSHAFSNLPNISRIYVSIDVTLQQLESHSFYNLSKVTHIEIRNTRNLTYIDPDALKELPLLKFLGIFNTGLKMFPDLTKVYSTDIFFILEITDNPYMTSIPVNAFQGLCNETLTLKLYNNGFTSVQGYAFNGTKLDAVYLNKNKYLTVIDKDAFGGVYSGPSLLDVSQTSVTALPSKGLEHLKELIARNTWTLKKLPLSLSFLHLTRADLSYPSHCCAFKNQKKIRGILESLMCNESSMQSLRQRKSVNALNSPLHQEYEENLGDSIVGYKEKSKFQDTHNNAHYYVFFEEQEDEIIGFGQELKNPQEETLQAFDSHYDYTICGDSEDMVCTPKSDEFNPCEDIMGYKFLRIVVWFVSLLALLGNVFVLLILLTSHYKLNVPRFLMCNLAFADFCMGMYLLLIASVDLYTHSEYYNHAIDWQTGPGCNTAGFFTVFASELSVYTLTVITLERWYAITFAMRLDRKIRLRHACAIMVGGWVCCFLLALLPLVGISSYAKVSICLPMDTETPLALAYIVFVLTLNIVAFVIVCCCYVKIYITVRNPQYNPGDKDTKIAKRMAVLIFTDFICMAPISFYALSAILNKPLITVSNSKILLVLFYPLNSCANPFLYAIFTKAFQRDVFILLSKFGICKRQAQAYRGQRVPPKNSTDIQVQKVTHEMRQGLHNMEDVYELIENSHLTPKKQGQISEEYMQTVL
In short: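 HEK293 cells stably bearing the thyrotropin receptor were plated at 800 cells/well and challenged with compound (30 min, RT). Accumulated cAMP was quantified via cAMP-d2 competing for cryptate-tagged antibody.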

[11] = qHTS assay to identify small molecule agonists of the hypoxia (HIF-1) signaling pathway - cell viability counter screen (AID 1224844; calls by dose curve; also: nearly all actives have a fitted effect of over 50% in size); conditions: HRE-bla ME-180 viability, CellTiter-Glo luminescence, 17 h; series mostly up to 76.8 µM
In short: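 HRE-bla ME-180 cells, 2,000/well in 0.5% dialyzed FBS medium, treated 17 h at 37C with compounds. Viability read in the same wells as the bla reporter, by CellTiter-Glo luminescence after 30 min at room temperature.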

[12] = qHTS assay to identify small molecule agonists of H2AX (AID 1224845; active = well fitted activation curve with a large enough effect in the signal ratio in the repeat runs, not every such curve was filed as active; the % refers to the signal ratio); conditions: CHO-K1 phospho-H2AX Ser139 HTRF, 3 h; series mostly up to 154 µM
In short: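 Phospho-H2AX Ser139 measured by HTRF (ex 320 nm; em 665 and 620 nm) after 24 hr antibody incubation. Compounds, 15 concentrations, 0.76% DMSO, were applied to CHO-K1 cells for 3hr at 37C before lysis.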

[13] = qHTS assay to identify small molecule antagonists of the estrogen related receptor (ERR) signaling pathway - cell viability counter screen (AID 1224818); conditions: ERR reporter cell line viability counter screen; series mostly up to 46.1 µM
In short: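 ERR cells, 2,000 per well, compound added after 6 h and incubated 17.5 h at 37 C. Viability read by CellTiter-Fluor fluorescence after a further 30 min at 37 C.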

[14] = qHTS assay to identify small molecule agonists of the retinoic acid receptor (RAR) signaling pathway (AID 1159553); conditions: C3RL4 RARE luciferase reporter, agonist, 6 h; series mostly up to 73.3 µM
In short: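 C3RL4 RARE-luciferase cells were seeded at 1,000/well and grown overnight at 37 C, then exposed to compounds for 6 hr at 37 C, 5% CO2. Luciferase reagent was added and luminescence was read after 30 min at room temperature.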

[15] = qHTS assay to identify small molecule antagonists of the retinoic acid receptor (RAR) signaling pathway (AID 1159552; also: nearly all actives have a fitted effect of over 50% in size); conditions: C3RL4 RARE luciferase reporter, retinol-stimulated, 6 h; series mostly up to 92.4 µM
In short: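 Cells of the C3RL4 line were seeded, incubated overnight, then dosed with compounds in DMSO followed immediately by retinol (1 uM final). Six hours later luciferase detection reagent went in; signal was measured after 30 min at RT.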
% is scaled to controls: 0 for no effect and ±100 for the full control effect.

CC1=C(C/C=C(\C)CCC[C@H](C)CCC[C@H](C)CCCC(C)C)C(=O)c2ccccc2C1=O
inactive: Potency [1] | Potency [2] | outcome [3] | outcome [4] | Potency [5] | Potency [6] | outcome [7] | Potency [8] | Potency [9] | Potency [10] | Potency [11] | Potency [12]

COc1cc(C(=O)OC(COCCC(C)C)CN2CCOCC2)cc(OC)c1OC (stereo not given)
inactive: Potency [1] | Potency [2] | outcome [3] | outcome [4] | Potency [5] | Potency [6] | outcome [7] | Potency [10] | Potency [11] | Potency [12]

CN1C(C)(C)CC(O)CC1(C)C
inactive: Potency [1] | outcome [3] | outcome [4] | Potency [5] | Potency [6] | outcome [7] | Potency [10] | Potency [11] | Potency [12]

CCOc1ccc2nc(S(N)(=O)=O)sc2c1
inactive: Potency [1] | outcome [3] | outcome [4] | Potency [5] | outcome [7] | Potency [10] | Potency [11]
active: Potency [6] 7.5 µM

CC1=NS(=O)(=O)c2cc(Cl)ccc2N1
inactive: outcome [13] | Potency [1] | Potency [2] | outcome [3] | outcome [4] | Potency [5] | Potency [6] | outcome [7] | Potency [10] | Potency [11] | Potency [12]

CO/N=C(\C(=O)N[C@@H]1C(=O)N2C(C(=O)O)=C(CSc3nc(=O)c(O)nn3C)CS[C@H]12)c1csc(N)n1
inactive: Potency [14] | Potency [1] | Potency [2] | outcome [3] | outcome [4] | Potency [5] | Potency [6] | outcome [7] | Potency [8] | Potency [9] | Potency [10] | Potency [11] | Potency [12]

CCCCN1C=CN(C)C1
inactive: Potency [14] | viability change, negative = cytotoxic [1] 0.161% [at 19 µM] | viability change, negative = cytotoxic [3] 5.36% [at 19 µM] | activity change, negative = cytotoxicity [4] -1.55% [at 19 µM] | activity, negative = inhibition [5] 14.7% [at 19 µM] | activation [6] -0.414% [at 19 µM] | activation [9] 0.537% [at 19 µM] | activation [10] 2.47% [at 19 µM] | activity change, negative = cytotoxicity [11] -14.8% [at 15.8 µM] | activation (H2AX phosphorylation) [12] -0.0666% [at 31.6 µM]

CCCCCC(=O)OCCc1ccccc1
inactive: Potency [1] | outcome [3] | outcome [4] | Potency [5] | Potency [6] | Potency [8] | Potency [9] | Potency [10] | Potency [11] | Potency [12]
active: Potency [2] 15.9 µM

C=C[Si](OC(C)=O)(OC(C)=O)OC(C)=O
inactive: Potency [15] | Potency [1] | Potency [2] | outcome [3] | outcome [4] | Potency [5] | Potency [6] | outcome [7] | Potency [11] | Potency [12]

CO[C@@]1(NC(=O)C(C(=O)O)c2ccc(O)cc2)C(=O)N2C(C(=O)O)=C(CSc3nnnn3C)CO[C@@H]21 (stereo not given in full)
inactive: Potency [15] | Potency [14] | Potency [1] | outcome [3] | outcome [4] | Potency [5] | Potency [6] | outcome [7] | Potency [8] | Potency [9] | Potency [10] | Potency [11] | Potency [12]

CC(=O)c1cnccn1
inactive: Potency [15] | Potency [1] | Potency [2] | outcome [3] | outcome [4] | Potency [5] | Potency [6] | outcome [7] | Potency [10] | Potency [11] | Potency [12]

CCCCCCCCN1CCCC1=O
inactive: Potency [15] | Potency [1] | Potency [2] | outcome [3] | outcome [4] | Potency [5] | outcome [7] | Potency [8] | Potency [9] | Potency [11] | Potency [12]
active: Potency [6] 30.6 µM

COc1ccccc1OCC1CNC(=O)O1 (stereo not given)
inactive: Potency [1] | Potency [2] | outcome [3] | outcome [4] | Potency [5] | Potency [6] | outcome [7] | Potency [9] | Potency [10] | Potency [11] | Potency [12]

Cc1ccccc1N=C(N)N=C(N)N
inactive: Potency [15] | Potency [1] | Potency [2] | outcome [3] | outcome [4] | outcome [7] | Potency [10] | Potency [11] | Potency [12]
